Laboratory results taken from PubChem BioAssay AID1030 (National Center for Advancing Translational Sciences (NCATS), 2008).
About 16,000 (7.3%) of roughly 220,000 compounds were called active. A call without a number means that no potency is given here. Another 25% or so got no clear call; they are omitted. The sample holds actives, similar compounds and a random draw of the others, so the mix is not that of the screen. Unmarked numbers belong to inactive results. The call rests on the fitted dose curve; in most records, active means well fitted inhibition curve with a large enough effect (not every such curve was filed as active); inconclusive means small, poorly fitted or top-dose-only effect, or another doubt; inactive means no such curve, though single readings can be large or run the other way. Square brackets hold non-standard residues; d marks the D form. Peptide text beside a SMILES is read from it. ξ: configuration not given here. ξM = CSCCC(N)C(=O)O

target: Aldehyde dehydrogenase 1A1 (Homo sapiens) (UniProt P00352); test: qHTS Assay for Inhibitors of Aldehyde Dehydrogenase 1 (ALDH1A1); settings: Purified ALDH1A1, NADH fluorescence, propionaldehyde substrate; series mostly up to 75.3 µM
Sequence (P00352 whole entry, looked up): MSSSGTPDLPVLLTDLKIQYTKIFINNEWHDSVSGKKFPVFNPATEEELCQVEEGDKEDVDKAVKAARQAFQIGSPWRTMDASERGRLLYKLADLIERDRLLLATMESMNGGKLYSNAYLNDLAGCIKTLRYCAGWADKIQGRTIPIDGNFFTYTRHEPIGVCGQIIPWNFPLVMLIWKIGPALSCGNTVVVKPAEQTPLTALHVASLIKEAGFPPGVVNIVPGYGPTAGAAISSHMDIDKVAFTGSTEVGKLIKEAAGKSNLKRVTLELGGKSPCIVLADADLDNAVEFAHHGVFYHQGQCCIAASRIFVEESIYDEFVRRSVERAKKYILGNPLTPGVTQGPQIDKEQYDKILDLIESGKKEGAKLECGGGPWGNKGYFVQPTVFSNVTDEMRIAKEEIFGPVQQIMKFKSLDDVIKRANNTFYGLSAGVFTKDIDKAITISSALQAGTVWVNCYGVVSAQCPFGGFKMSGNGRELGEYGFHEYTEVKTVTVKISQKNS
Potency means the concentration at half of the fitted maximal effect.

Row | Structure (SMILES) | Potency | activity, negative = inhibition
1 | CC1CCCCC1NC(=O)CCS(=O)(=O)c1cccc2nonc12 (stereo not given) | 10 µM (active) | 
2 | COCCn1c(C)cc(C2=NNC(=Nc3ccc(F)cc3)SC2)c1C | 10 µM (active) | 
3 | Oc1cccc(C2c3[nH]c4ccccc4c3CCN2Cc2cnn(-c3ccccc3)c2)c1 (stereo not given) | inactive | 
4 | Cn1c(=O)c2c(nc(SCCNS(=O)(=O)c3ccccc3)n2C)n(C)c1=O | inactive | 
5 | CCOC(=O)c1ccc(NC2Nc3cc(C)nn3S2)cc1 (stereo not given) | 12.6 µM (active) | 
6 | CC(=O)NCCC(=O)Nc1cc(S(=O)(=O)N2CCOCC2)ccc1N1CCOCC1 | inactive | 
7 | Cc1cc(C)n(C(=O)c2ccc(S(=O)(=O)N3CCCC3)cc2)n1 | inactive | 
8 | COc1ccc(C(CCNCc2ccccc2F)c2ccc(F)cc2)cc1 (stereo not given) | inactive | 
9 | Cc1cccc(C(=O)OC(C)CN2CCN(C)CC2)c1 (stereo not given) | inactive | 
10 | Cc1ccc(CC2CC(=O)N(c3ccc4c(c3)OCCO4)C2=O)cc1 (stereo not given) | inactive | 
11 | Cn1c(=O)c2c(ncn2CC(=O)N/N=C/c2cn[nH]c2-c2ccc(F)cc2)n(C)c1=O | inactive | 
12 | CO/N=C/c1cn(-c2ccc(Cl)cc2)nn1 | inactive | 
13 | O=C(CC1NCCNC1=O)Nc1cc(Cl)cc(Cl)c1 (stereo not given) | inactive | 
14 | CCc1cccc2c(=O)c(C(=O)NCCCOC)c[nH]c12 | 2 µM (active) | 
15 | Cc1cccc(C(=O)Nc2ccc3c(c2)C(=O)N(CC(C)C)C3=O)c1 | 2.82 µM (active) | 
16 | Cc1ccc2nc(-c3ccncc3)cc(C(=O)Nc3ccc4c(c3)OCCO4)c2c1 | inactive | 
17 | CC1CCCCC1NC(=O)CO/N=C/c1ccc(OC(F)F)cc1 (stereo not given) | inactive | 
18 | COc1ccc([N+](=O)[O-])cc1C1NN=C(c2cccc3ccccc23)S1 (stereo not given) | 10 µM (active) | 
19 | CCCCCCCCc1c(O)nc(-n2[nH]c(C)c(CCO)c2=O)[nH]c1=O | inactive | 
20 | Cc1ccc(C(=O)NCCNS(=O)(=O)c2ccccc2)cc1 | inactive | 
21 | CC1=NCCN1S(=O)(=O)c1cccc([N+](=O)[O-])c1 | inactive | 
22 | CCOC(=O)c1c(C)oc2ccc(OCC(=O)N(CC)CC)cc12 | 11.2 µM (active) | 

Row | Structure (SMILES) | Potency | activity, negative = inhibition
23 | COC(=O)[C@H](Cc1ccccc1)NC(=O)[C@@H]1C[C@H]1[C@@H](NC(=O)OCc1ccccc1)c1ccccc1 | inactive | 
24 | Cc1nc(CN2CCN(C(=O)CCc3nnc(Cc4c[nH]c5ccccc45)o3)CC2)cs1 | inactive | 
25 | C/C(=N\NC(=S)NC1CCCCC1)c1ccc(C)o1 | 12.6 µM (active) | 
26 | COc1ccc(CNc2c(CO)cnc3c2cnn3C)cc1 | inactive | 
27 | Cc1c(NC(=S)Nc2ccccc2)c(=O)n(-c2ccccc2)n1C | inactive | 
28 | CCN(CC)CCCNC(=O)Cn1cnc2sc(C)c(S(=O)(=O)N3CCN(c4ncccn4)CC3)c2c1=O | inactive | 
29 | Cc1c(Br)c([N+](=O)[O-])nn1CC(=O)N1CCN(Cc2ccccc2)CC1 | inactive | 
30 | COC(=O)c1cccc(-n2[nH]nnc2=S)c1 | 2.82 µM (active) | 
31 | CCCCC(C(=O)OCC(=O)c1ccc(OC)cc1)N1C(=O)c2ccccc2C1=O (stereo not given) | inactive | 
32 | CCOC(=O)c1c(/N=C/C2C(=O)CC(C)(C)CC2=O)sc(C)c1C | 2.24 µM (active) | 
33 | O=C(Cc1ccc2c(c1)CCCC2)Nc1ccccc1Cl | 12.6 µM (active) | 
34 | Cc1nc(N)c(Br)c(C)c1Br | inactive | 
35 | S=c1[nH]nc(CSCc2ccc(Cl)cc2Cl)n1-c1ccccc1 | 3.55 µM (active) | 
36 | COc1cccc(C(O)Cc2nc3ccccc3n2C)c1OC (stereo not given) | inactive | 
37 | CCOc1ccc(CCNC(=O)C2=C(C)C(=O)OC23CCC(C)CC3)cc1OCC (stereo not given) | inactive | 
38 | CCCC[C@@H]1C[C@H]1C(NC(=O)c1ccco1)c1ccc(C(=O)OC)cc1 (stereo not given in full) | 22.4 µM (active) | 
39 | CCOC(=O)N1CCN(Cc2nc(Cc3cccc(C(F)(F)F)c3)no2)CC1 | inactive | 
40 | CCOc1cccc(/C=N/NC(=S)NCCN2CCOCC2)c1O | inactive | 
41 | COC(=O)CNC(=O)C(CCSC)NC(C)=O (stereo not given) (Ac-[ξM]-Gly-OMe) | inactive | 
42 | CCOC(=O)C1=C(O)CSC1=Nc1cccc(Cl)c1 | inactive | 
43 | CN(C)S(=O)(=O)c1cccc(C(=O)Nc2cccnc2)c1 | inactive | 
44 | O=C(CSc1nc2[nH]ncc2c(=O)n1-c1ccccc1)N1CCCc2ccccc21 | inactive | 

Row | Structure (SMILES) | Potency | activity, negative = inhibition
45 | Cc1ccc(NC(=O)C(=O)NCC2CCN(C(=O)c3cccc([N+](=O)[O-])c3)CC2)cc1 | inactive | 
46 | Cc1ccc(S(=O)(=O)NCCC(c2ccccc2)c2ccccc2)cc1C(=O)O | inactive | 
47 | O=C(NC(=S)Nc1ccc(S(=O)(=O)N2CCOCC2)cc1)c1ccccc1[N+](=O)[O-] | 7.94 µM (active) | 
48 | CS(=O)(=O)N1CCc2cc(C(=O)Nc3ccccc3)ccc21 | inactive | 
49 | Cc1nn(C)c(C)c1Sc1ccccc1N | inactive | 
50 | CC(=O)C1=C(C)NC2=C(C(=O)CC(C)(C)C2)C1C (stereo not given) | inactive | 
51 | CCOC(=O)c1c(-c2ccc(C)cc2C)csc1NC(=O)CSc1nnnn1C | inactive | 
52 | CCCCC(CC)CNC(=O)C(=O)C1C(=O)Nc2ccccc21 (stereo not given) | 2 µM (active) | 
53 | COc1ccc2c(c1)CCC/C2=N\OC(=O)c1ccccc1F | inactive | 
54 | Cc1ccc(NNC(=O)c2c(F)cccc2Cl)cc1Cl | inactive | 
55 | Cc1ccc(S(=O)(=O)Cn2nnnc2CN2CCN(Cc3ccc4c(c3)OCO4)CC2)cc1 | inactive | 
56 | CCOc1ccccc1-n1c(SCC(=O)N2CCCC2)nnc1-c1ccoc1C | inactive | 
57 | COc1cccc(C(=O)Nc2c3c(nn2-c2cccc(C)c2C)CS(=O)(=O)C3)c1OC | inactive | 
58 | Cc1cc(F)ccc1S(=O)(=O)Nc1ncnc2scc(-c3ccc(F)cc3)c12 | inactive | 
59 | c1ccc(-c2ccccc2OCCN2CCCCC2)cc1 | inactive | 
60 | CC[N+]1(CC)CC2=Cc3ccccc3CC2C1 (stereo not given) | inactive | 
61 | Cn1cnnc1SCc1nnc(-c2ccccc2Br)o1 | inactive | 
62 | COc1cc(N2C(=O)c3ccccc3C2=O)c(Cl)cc1C(=O)OCC(=O)N1CCOCC1 | inactive | 
63 | CCCOC1CCCN(Cc2cn(C)nc2-c2ccccc2F)C1 (stereo not given) | inactive | 
64 | O=C(NCc1ccccc1)C1=C[C@H](C2CC2)C[C@H](OCc2ccc(CO)cc2)O1 | inactive | 
65 | Nc1ccc(C(=O)OCC(=O)NC2CCCc3ccccc32)cc1[N+](=O)[O-] (stereo not given) | inactive | 
66 | COC(=O)C(NC(=O)c1ccc(OC)cc1)(Nc1ncc(S(=O)(=O)c2ccc([N+](=O)[O-])cc2)s1)C(F)(F)F (stereo not given) | inactive | 

Row | Structure (SMILES) | Potency | activity, negative = inhibition
67 | COC(=O)C1=C(C(=O)c2ccc(C)cc2)C(c2ccccc2)n2nnnc2N1 (stereo not given) | 7.08 µM (active) | 
68 | COc1ccc(NC(=O)c2cccc(NC(=O)c3ccco3)c2)c(OC)c1 | inactive | 
69 | CCn1cc(C(=O)Nc2cc(C)ccc2C)c(=O)c2ccc(C)nc21 | inactive | 
70 | Cc1ccc(Nc2cc(=O)n(C3CCCCC3)c(=O)[nH]2)cc1C | 1 µM (active) | 
71 | COc1ccc(OC)c(S(=O)(=O)Nc2ccccc2F)c1 | inactive | 
72 | COc1cc(C(=O)N[C@@H](C)C(=O)NCc2ccco2)cc(OC)c1OC | inactive | 
73 | CCc1cc2c(SCC(=O)Nc3ncc(Cl)c(C)c3Cl)ncnc2s1 | inactive | 
74 | CCOc1ccc(NC(=O)CSc2nc3c(c(=O)n2-c2ccccc2OC)SCC3)cc1 | 17.8 µM (active) | 
75 | CC(Oc1ccccc1)C(=O)NN1Cc2ccccc2C1=N (stereo not given) | inactive | 
76 | Cc1ccc(C(=O)NC(=S)Nc2ccc(N3CCOCC3)cc2)cc1 | 11.2 µM (active) | 
77 | Cc1ccc(S(=O)(=O)NCC(=O)N(CC(=O)NC2CCCCC2)Cc2ccco2)cc1 | 17.8 µM (active) | 
78 | CCC(C)(C)NC(=O)CN(C(=O)C(=O)Nc1ccc2c(c1)OCCO2)C(C)(C)CC | inactive | 
79 | CS(=O)(=O)c1ccc2nc(NC(=O)CN3CCCCCC3)sc2c1 | inactive | 
80 | N#C/C(=C/c1cccc([N+](=O)[O-])c1)c1nnc2n1CCCCC2 | 20 µM (active) | 
81 | CSCCC(NC(=O)c1ccco1)C(=O)OCC(=O)Nc1ncc(Cl)c(C)c1Cl (stereo not given) | 22.4 µM (active) | 
82 | COCCn1c(=S)[nH]c2cc(C(=O)NCCc3ccc(OC)c(OC)c3)ccc2c1=O | inactive | 
83 | O=C(NNc1cc(Cl)ccc1Cl)c1cccnc1Cl | inactive | 
84 | CC(C)(C)NC(=O)NCc1ccco1 | inactive | 
85 | CCCC1(C(=O)OC)NC(c2ccco2)C2C(=O)N(C)C(=O)C21 (stereo not given) | inactive | 
86 | Nc1ccc(Cl)c(S(=O)(=O)Nc2ccccc2Cl)c1 | inactive | 
87 | CCC1S/C(=N/N=C/c2ccco2)NC1=O (stereo not given) | inactive | 
88 | CC(CNc1ccc([N+](=O)[O-])c2cccnc12)Nc1c([N+](=O)[O-])cc(C(F)(F)F)cc1[N+](=O)[O-] (stereo not given) | inactive | 

Row | Structure (SMILES) | Potency | activity, negative = inhibition
89 | CNC(=S)N/N=C/c1cn(Cc2ccc(C)cc2)c2ccccc12 | inactive | 
90 | Cc1ccc(S(=O)(=O)/N=S(\C)C(C)C)cc1 (stereo not given) | inactive | 
91 | O=C(CN1CCN(c2ncccn2)CC1)Nc1ccccc1C(F)(F)F | inactive | 
92 | Cn1c2c(c(=O)n(C)c1=O)[C@@H]1c3c(ccc4ccccc34)OC[C@@H]1CO2 | inactive | 
93 | Cc1ccc(NC(=O)C2(N3CCC3=O)CCCCC2)cc1 | inactive | 
94 | Cc1cc(C)c2nc(-c3cccnc3)cc(C(=O)Nc3ccc(S(=O)(=O)Nc4onc(C)c4C)cc3)c2c1 | inactive | 
95 | COc1cc(OC)cc(-c2nnc(N(C)C(=O)c3ccncc3)s2)c1 | inactive | 
96 | COc1ccc(CN2CCN(Cc3cn(C)nc3-c3ccccc3)CC2CCO)c(C)c1C (stereo not given) | inactive | 
97 | C[C@H]1Cc2c(COc3ccccc3)nc3c(c2CO1)CN(C(=O)NCc1ccco1)CC3 |  | -1.72% [at 13.5 µM]
98 | CCn1c2ccccc2c2cc(NC(=O)COC(=O)c3ccccc3Br)ccc21 | inactive | 
99 | COC(=O)c1cccc([N+](=O)[O-])c1CS(=O)(=O)c1ccc(C)cc1 | inactive | 
100 | CC1Cc2ccccc2N1C(=O)CSc1nc2ccccc2o1 (stereo not given) | inactive | 
101 | CCN(CC)CCCSc1nc2ccccc2s1 | inactive | 
102 | Cc1ccc(S(=O)(=O)N(C)C)cc1NC(=O)COC(=O)C1COc2ccccc2O1 (stereo not given) | inactive | 
103 | O=C(C1CCN(C2CCN(Cc3ccc4cc(F)ccc4n3)CC2)CC1)N1CCCC1 | inactive | 
104 | Cc1ccc(C2=NN(C(=O)COc3ncnc4ccccc34)C(c3ccco3)C2)cc1 (stereo not given) | inactive | 
105 | CCC(=O)Nc1cccc(NC(=O)c2cccnc2)c1 | inactive | 
106 | COc1ccccc1CNC(=O)COc1ccc(C)nc1[N+](=O)[O-] | inactive | 
107 | CCOc1ccc(S(=O)(=O)Nc2ccc(S(=O)(=O)Nc3cc(OC)ccc3OC)cc2)cc1 | 10 µM (active) | 
108 | Nc1nonc1C(=O)NCCc1ccccc1 | inactive | 
109 | Cc1cccc(-n2c(=O)c3c(C)c(C)sc3n(CC(N)=O)c2=O)c1 | inactive | 
110 | CN1CCN(S(=O)(=O)c2cccc(C(=O)O)c2)CC1 | inactive | 
